From PubChem
USP17 inh: blocks human USP17 ubiquitin-rhodamine cleavage | A8MUK1 | purified USP17, Ub-rhodamine cleavage fluorescence, 3 h | inhibition, % at 50 µM | hit rate 6.5% among 47,000
USP8 inh: inhibitors of human USP8 deubiquitinase | hit rate 4.2% among 47,000 | purified USP8, Ub-rhodamine cleavage fluorescence, 30 min | P40818 | inhibition, % at 20 µM
OTUD3 block: inhibitors of human OTUD3 deubiquitinase; Q5T2D3; purified OTUD3, Ub-rhodamine fluorescence, 2 h; inhibition, % at 25 µM; hit rate 0.7% among 47,000; AID 1645858
USP30 block: inhibitors of human USP30 deubiquitinase; hit rate 5.3% among 47,000; AID 1645860; Q70CQ3; inhibition, % at 25 µM; purified USP30, Ub-rhodamine cleavage fluorescence
USP28 block: blocks human USP28 ubiquitin-rhodamine cleavage. hit rate 3% among 47,000. purified USP28, Ub-rhodamine cleavage fluorescence, 30 min. AID 1645857. Q96RU2. inhibition, % at 25 µM
* marks the source's active call; other numbers are inactive results; x = not tested or not shown. Rows were chosen to be rich in hits. Some 13% of all compounds tested hit in one or more screens of this group. Rule as the data show it: active = inhibition above about 30%; inactive = the rest.

SMILES	USP17 inh	USP8 inh	OTUD3 block	USP30 block	USP28 block
COc1ccc(C(=O)CSc2nnc(-c3cc4cccc(OC)c4o3)n2C)cc1OC	18	0	-4	53*	0
O=C(/C=C/c1c(F)cccc1Cl)NCc1ccccn1	-21	-12	-5	-64	-10
COc1ccccc1N1CCN(C(=O)c2ccc3c(c2)N(Cc2cc(C)ccc2C)C(=O)c2ccccc2S3=O)CC1 (configuration not stated)	20	26	12	51*	18
CCn1cnc2cc(NCc3cccc(OC)c3O)ccc21	7	40*	-1	-13	5
CC(C)(C)c1nn(-c2ccc(Cl)cc2)c2[nH]c(=O)c(CNCc3ccco3)cc12	-58	66*	-68	-334	-81
N#Cc1cc2c(=O)n(Cc3ccccc3)ccc2[nH]c1=O	0	-4	-1	-20	-2
COc1ccc(S(=O)(=O)N2CCOC(c3cnc(C)cn3)C2)cc1 (configuration not stated)	5	0	5	16	-1
CC(NC(=O)c1ccccc1)c1nc2ccccc2n1CC(=O)Nc1ccc(OC(F)(F)F)cc1 (configuration not stated)	12	33*	5	19	7
Cc1cc(=O)oc2cc(NC(=O)c3ccc(-n4cnnn4)cc3)ccc12	44*	36*	11	27	3
O=C1Nc2cc(C(=O)N3CCC(N4CCCCC4)CC3)ccc2N2CCCCC12 (configuration not stated)	3	0	1	0	8
Cc1ccc(NC(=O)c2nnn(-c3ccccc3)n2)cc1F	5	-5	12	6	56*
Clc1ccc2nc(COc3ccccc3Cc3ccccc3)[nH]c2c1	31*	63*	10	10	5
Cc1ccc(N2CCC(NC(=O)NCc3ccccc3)C2=O)cc1C (configuration not stated)	6	20	-11	3	1
Cc1cc(-c2cncnc2C2CCCN(C(=O)C3CC3)C2)on1 (configuration not stated)	0	0	-2	0	-3
Cc1cc(OCC(=O)NCCc2nc3ccccc3[nH]2)ccc1Cl	-3	2	-3	10	-4
COc1cc(CNCCC2=CCCCC2)ccc1Oc1nnnn1-c1ccccc1	12	13	12	15	10
COc1ccccc1C(=O)Oc1ccc(-c2ccc(C#N)cc2)cc1	49*	1	5	8	5
CCC(=O)Nc1ccc2c(c1)nc(CSc1nccc(C)n1)n2CC	-5	-34	-2	6	92*
Cc1ccccc1NC(=O)CSc1nc(-c2ccco2)nc2c1c(=O)n(C)c(=O)n2C	-2	-119	0	-5	-8
O=C(NCC(F)(F)F)c1cccc2cccnc12	9	-12	10	-4	28
Cc1ccc(S(=O)(=O)N2CCC(C(=O)OCC(=O)Nc3ccc(OC(F)(F)F)cc3)CC2)cc1C	31*	0	27	43*	13
Cc1ccc(-n2nc(C)c3nc(CCC(=O)Nc4ccc(OC(F)(F)F)cc4)c(=O)n(C)c32)cc1	4	4	5	31*	-2
O=C(c1ccccc1)N1CCCCCC1C1CCN(c2ncccn2)CC1 (configuration not stated)	8	13	12	26	11
CCn1c(SCC(=O)NC2CCCCC2)nc2ccccc21	0	-12	2	1	0
COc1cc(C(=O)OCC(=O)N2CCC(Cc3ccccc3)CC2)c([N+](=O)[O-])cc1OC	-4	-51	18	44*	21
SMILES	USP17 inh	USP8 inh	OTUD3 block	USP30 block	USP28 block
COc1ccc(NC(=O)Cn2cc(C(=O)c3ccc(Cl)cc3)c(=O)c3cc(F)ccc32)cc1	31*	16	15	39*	19
COc1cc(-n2cc(-c3ccccc3)n(CC(=O)Nc3c(C)cccc3C)c2=O)cc(OC)c1OC	-2	-32	4	4	0
COc1ccc(CNC(=O)c2nc(-c3ccc4cc[nH]c4c3)no2)cc1	26	16	15	41*	18
N#Cc1ccc(NC(=O)COc2ccc(-n3cnnn3)cc2)cc1	49*	7	8	37*	21
Cc1cc2c(cc1C)NC(CC(=O)Nc1ccc(O)cc1)C(=O)N2 (configuration not stated)	64*	81*	-2	-50	24
CCc1cccc2c(C(=O)COc3ccc(C#N)cc3)c[nH]c12	43*	82*	32*	91*	71*
Cc1cc(N2CCOCC2)nc2ccc(NC(=O)CCC(=O)Nc3ccc4c(c3)OCO4)cc12	0	6	8	-1	1
Cc1noc(-c2cccn(Cc3cccc(C(F)(F)F)c3)c2=O)n1	13	24	12	14	76*
O=C(CSc1nc2ccccc2[nH]1)c1ccccc1F	-37	-1	-6	3	3
COc1cccc(C2CC(=O)Nc3ccsc32)c1OCc1ccccc1 (configuration not stated)	29	16	13	41*	24
COCCCNC(=O)Cn1c(=O)n(Cc2ccc(C(=O)NCc3ccccc3OC)cc2)c(=O)c2ccccc21	13	14	24	53*	27
O=c1c(-c2nc(C3CC3)no2)cccn1Cc1nc(-c2ccccc2Cl)no1	-17	-1	-24	-138	-14
O=C1CN(C(=O)COC(=O)CCCN2C(=O)c3cccc4cccc(c34)C2=O)c2ccccc2N1	62*	4	1	49*	46*
Cc1c(NC(=O)Cc2cccs2)cccc1-n1cnnn1	24	51*	-2	-22	-6
O=C(Nc1cccc(-c2ccc(N3CCOCC3)nn2)c1)c1ccccc1Br	41*	10	12	39*	7
Cc1cc(N2CCCC2c2cncc(-n3ccnc3)n2)ncn1 (configuration not stated)	-37	-222	-2	-46	-5
O=C(NC1CCN(Cc2ccccc2)CC1)c1ccc(Cn2c(=O)c3ccccc3n(Cc3ccccc3F)c2=O)cc1	16	26	10	34*	13
O=[N+]([O-])c1cccc(-c2nnc(-c3ccccn3)o2)c1	-9	-116	0	2	-6
COc1ccccc1-c1nc(C#N)c(N2CCN(C(=O)c3ccccc3)CC2)o1	24	9	6	47*	15
O=C1CCN(C(=O)c2ccc(C(=O)c3ccccc3)cc2)CC1	13	3	14	20	3
Cc1n[nH]c(C)c1CC(=O)N1CCCC(c2ccc3cn[nH]c3n2)C1 (configuration not stated)	-8	-1	-2	-4	-1
Cc1cccc(C)c1NC(=O)c1cccc(COc2ccc3c(c2)CCC3)c1	-2	3	10	6	31*
O=C(c1ccc(F)cc1)N1CCc2cc(-c3csc(Nc4ccccc4)n3)ccc21	-23	-88	-15	-135	-8
Cc1ccc(COc2cc(C(=O)NCc3ccccc3C)c3ccccc3n2)cc1	20	14	24	43*	16
CCOC(=O)C1(Cc2cc(-c3ccc(F)cc3)no2)CCN(Cc2cncn2C)CC1	1	14	-1	3	1
O=C(O)c1ccc(NS(=O)(=O)c2ccc(N3CCCC3)c([N+](=O)[O-])c2)cc1	6	-18	12	6	15
O=C1Nc2cccnc2N2CCCC12 (configuration not stated)	0	15	-13	-16	-9
